These results are taken from PubChem BioAssay (Tox21).

Results filed as inconclusive are left out. The source made the active and inactive calls. Unless noted, calls follow the shape of the full dose curve.

Assay [1] is described as follows: Nuclear factor erythroid 2-related factor 2/antioxidant responsive element (Nrf2/ARE) small molecule agonists: qHTS cell viability counter screen in human keratinocytes (AID 1919968; active = well fitted curve in the direction sought with a large enough effect in the repeat runs; an effect the other way counts as inactive or inconclusive; also: nearly all actives have a fitted effect of over 55% in size; also: potency is read from the fitted curve at half-maximal effect). The method in brief: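 Stably transfected HaCaT (KeratinoSens), 1,500/well. Test agents in DMSO were applied for 23 h, 37 C/5% CO2. CellTiter-Fluor was incubated 1 h before the fluorescence read.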
A general note: Quantitative high-throughput screening tests each substance at several concentrations.

Assay [2] deals with Gonadotropin-releasing hormone receptor (Homo sapiens) (UniProt P30968). Briefly: Human gonadotropin-releasing hormone receptor (GnRHR) small molecule agonists, calcium flux assay in GnRHR-HEK293 cells (AID 1920063). Also: nearly all actives have a fitted effect of over 35% in size. Also: potency is read from the fitted curve at half-maximal effect. Summed up: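 Stable human GnRHR HEK293 line. 18 h plating, then calcium dye for 1 h at 37 C. Agonist-mode compound addition from DMSO stocks; fluorescence monitored 3 min.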
Background: A change in cytosolic calcium serves as a functional read-out for many receptors and channels.

Assay [3] deals with KiSS-1 receptor (Homo sapiens) (UniProt Q969F8). Kind of assay: Human kisspeptin (KISS1R) small molecule agonists, calcium flux assay in KISS1R-HEK293 cells (AID 1920064; active = well fitted curve in the direction sought with a large enough effect in the repeat runs; an effect the other way counts as inactive or inconclusive; also: potency is read from the fitted curve at half-maximal effect). The method in brief: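 After overnight (18 h) culture at 37 C/5% CO2, human KISS1R-HEK293 cells received calcium dye for 1 h, then test compound; emission at 540 nm (excitation 480 nm) was tracked for 3 min.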

A short description of assay [4]: G protein-coupled receptor (GPCR) small molecule agonists, calcium flux assay: HEK293 wild type cell line counter screen (AID 1920065). Also: potency is read from the fitted curve at half-maximal effect. The method in brief:
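Following 18 h incubation at 37 C/5% CO2, plates got calcium dye for 1 h; compounds, ATP or DMSO were then pinned in and fluorescence followed kinetically (480/540 nm).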

The nature of assay [5]: p53 small molecule agonists, cell-based qHTS assay with human liver microsomes (AID 1963577).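 Also: p53 response element beta-lactamase reporter cells with liver microsomes plus NADPH.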 Summed up: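 Steps: plate p53RE-bla cells, incubate 5 h at 37 C; add compound in DMSO; add microsomes (0.5 mg/mL final) and NADPH (0.5 mg/mL final); incubate 16 h at 37 C; add LiveBLAzer, 2 h RT; read fluorescence.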
Assay [6] can be described thus: p53 small molecule agonists, cell-based qHTS assay with rat liver microsomes (AID 1963578). The method in brief: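 Metabolic activation is supplied by rat liver microsomes with NADPH (each 0.5 mg/mL final). p53RE-bla cells incubate with compound 16 h at 37 C; reporter activity is measured by LiveBLAzer fluorescence.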
The nature of assay [7]: p53 small molecule agonists, cell-based qHTS assay with human liver microsomes: qHTS cell viability counter screen (AID 1963579). Also: nearly all actives have a fitted effect of over 45% in size. The method in brief:
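After the 460/530 nm beta-lactamase read, CellTiter-Glo was added to the same wells and luminescence measured after 30 min at room temperature, giving viability of p53RE-bla cells treated 16 h with compounds plus microsomes and NADPH.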

Assay [8] is described as follows: p53 small molecule agonists, cell-based qHTS assay (AID 1963582; active = well fitted activation curve with a large enough effect in the signal ratio in the repeat runs, not every such curve was filed as active; the % refers to the signal ratio). Summed up:
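Measured: fluorescence from cleaved LiveBLAzer substrate. System: p53RE-bla cells, 16 h compound treatment at 37 C, 2 h substrate step at room temperature.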

Assay [9] has as its target 5-hydroxytryptamine receptor 2A (Homo sapiens) (UniProt P28223). Briefly: 5-hydroxytryptamine receptor 2A (HTR2A) small molecule antagonists, cell-based qHTS assay (AID 1963586). Also: nearly all actives have a fitted effect of over 45% in size. Summed up: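 CHO cells stably expressing human HTR2A were plated for 18 h at 37 C, then loaded with calcium dye for 1 h. Compounds were preincubated 5 min at room temperature before DOI (4 nM solution) was added. Kinetic fluorescence was read for 3 min.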

Assay [10] shares this target. Briefly: 5-hydroxytryptamine receptor 2A (HTR2A) small molecule agonists, cell-based qHTS assay (AID 1963587). Also: nearly all actives have a fitted effect of over 30% in size. Also: potency is read from the fitted curve at half-maximal effect. Summed up:
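Kinetic calcium-flux fluorescence (2 min, 1 sec intervals) after compound addition in agonist mode. HTR2A-CHO cells were cultured 18 h, then dye-loaded 1 h at 37 C.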

The target in assay [11] is Muscarinic acetylcholine receptor M1 (Homo sapiens) (UniProt P11229). Briefly: Cholinergic receptor muscarinic 1 (CHRM1) small molecule antagonists, cell-based qHTS assay (AID 1963588). Also: nearly all actives have a fitted effect of over 40% in size. The method in brief:
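Compounds were tested at 15 concentrations in three independent runs. Dye-loaded CHRM1-CHO cells were exposed 5 min at room temperature before stimulation by acetylcholine added at 50nM. Intracellular calcium was read kinetically on FDSS for 3 min.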

Assay [12] has the same target. Kind of assay: Cholinergic receptor muscarinic 1 (CHRM1) small molecule agonists, cell-based qHTS assay (AID 1963589). Also: nearly all actives have a fitted effect of over 35% in size. Also: potency is read from the fitted curve at half-maximal effect. Summed up:
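Kinetic fluorescence (1 s intervals) of calcium-sensitive dye in human M1 CHO cells after compound addition; cells pre-incubated 18 h at 37 C/5% CO2 and dye-loaded 1 h.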

Assay [13] concerns the target Beta-2 adrenergic receptor (Homo sapiens) (UniProt P07550). Kind of assay: Adrenergic beta2 receptor (ADRB2) small molecule antagonists, cell-based qHTS assay (AID 1963592). Also: series mostly up to about 92 µM; nearly all actives have a fitted effect of over 50% in size. Summed up: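 Assay format: CHO-ADRB2 cells, 18-20hr seeding at 37C/5% CO2, then compound plus 1nM isoproterenol agonist mix for 0.5hr RT. Homogeneous time-resolved fluorescence cAMP detection after 1hr, expressed as 665/615 nm ratio.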

Assay [14] can be described thus: p53 small molecule agonists, cell-based qHTS assay: qHTS cell viability counter screen (AID 1963581). Also: nearly all actives have a fitted effect of over 45% in size. Summed up:
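qHTS counter screen: 16 h compound exposure at 37 C of p53RE-bla HCT-116 cells (4,000 per well, seeded 5 h prior), cell viability by ATP luminescence.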

Assay [15] deals with Beta-2 adrenergic receptor (Homo sapiens) (UniProt P07550). Briefly: Adrenergic beta2 receptor (ADRB2) small molecule agonists, cell-based qHTS assay (AID 1963593).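 Also: CHO cells stably overexpressing human ADRB2.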 The method in brief:
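CHO cells stably over-expressing ADRB2 were plated overnight at 37C, then dosed with compounds plus a stimulation mix containing 100uM IBMX and 25uM Ro-20-1724 for 0.5hr at room temperature. cAMP was measured by HTRF competition, 1hr.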

Assay [16] has as its target D(2) dopamine receptor (Homo sapiens) (UniProt P14416). Briefly: Dopamine D2 receptor (DRD2) small molecule agonists, cell-based qHTS assay (AID 1963594). Also: nearly all actives have a fitted effect of over 35% in size. Also: potency is read from the fitted curve at half-maximal effect. Summed up: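 cAMP accumulation in DRD2-HEK293 cells measured by HTRF after 1 h detection; compounds added 10 min before NKH477 (200nM […]) forskolin-analogue stimulation, 30 min at room temperature, with Ro20-1724 present at 0.1 mM final.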

Assay [17] has the same target. Briefly: Dopamine D2 receptor (DRD2) small molecule antagonists, cell-based qHTS assay (AID 1963595; active = well fitted inhibition curve with a large enough effect in the signal ratio in the repeat runs, with a control signal flat; the % refers to the signal ratio). Summed up: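 Cells were plated and grown for 24 h at 37 °C. Ro20-1724 (0.1 mM final) went in first, then compound for 10 min. NKH477 (200 nM) with quinpirole (12 nM) followed for 30 min at RT, then HTRF detection reagents for 1 h.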
Assay [18] can be described thus: p53 small molecule agonists, cell-based qHTS assay with rat liver microsomes: qHTS cell viability counter screen (AID 1963580). Also: nearly all actives have a fitted effect of over 45% in size. Summed up:
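Cytotoxicity counter screen: intracellular ATP read by CellTiter-Glo luminescence in the p53 reporter wells. HCT-116 p53RE-bla cells were treated for 16 h at 37 C alongside rat liver microsomes and NADPH, each 0.5 mg/mL final.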

A short description of assay [19]: cAMP Responsive Elements (CRE) small molecule agonists, cell-based qHTS assay (AID 1963590). The method in brief: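 Test agents in DMSO were incubated 3 h at 37 C/5% CO2 with CRE-bla HEK 293T cells seeded 18 h earlier; LiveBLAzer B/G FRET substrate was added and read after 2 h at room temperature.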
Assay [20] can be described thus: cAMP Responsive Elements (CRE) small molecule antagonists, cell-based qHTS assay (AID 1963591; active = well fitted inhibition curve with a large enough effect in the signal ratio in the repeat runs, not every such curve was filed as active; the % refers to the signal ratio). Summed up:
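Reporter line CRE-bla HEK 293T in dialyzed-FBS DMEM; cells preincubated 18 h, treated 3 h with compound plus NKH477 (0.25 uM final); LiveBLAzer FRET, 2 h RT.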

Chain of KiSS-1 receptor (Homo sapiens) (Q969F8 whole entry, looked up): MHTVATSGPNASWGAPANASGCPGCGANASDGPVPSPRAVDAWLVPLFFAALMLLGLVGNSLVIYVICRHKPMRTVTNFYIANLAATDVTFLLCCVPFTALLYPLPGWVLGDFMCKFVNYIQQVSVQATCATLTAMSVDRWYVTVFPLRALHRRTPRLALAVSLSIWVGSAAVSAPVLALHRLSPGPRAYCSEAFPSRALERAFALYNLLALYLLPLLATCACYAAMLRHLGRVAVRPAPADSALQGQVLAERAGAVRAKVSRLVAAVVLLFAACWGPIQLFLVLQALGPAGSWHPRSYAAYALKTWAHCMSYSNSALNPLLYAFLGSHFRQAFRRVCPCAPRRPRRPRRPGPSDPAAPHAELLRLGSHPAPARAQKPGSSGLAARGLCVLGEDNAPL
Chain of Beta-2 adrenergic receptor (Homo sapiens) (P07550 whole entry, looked up): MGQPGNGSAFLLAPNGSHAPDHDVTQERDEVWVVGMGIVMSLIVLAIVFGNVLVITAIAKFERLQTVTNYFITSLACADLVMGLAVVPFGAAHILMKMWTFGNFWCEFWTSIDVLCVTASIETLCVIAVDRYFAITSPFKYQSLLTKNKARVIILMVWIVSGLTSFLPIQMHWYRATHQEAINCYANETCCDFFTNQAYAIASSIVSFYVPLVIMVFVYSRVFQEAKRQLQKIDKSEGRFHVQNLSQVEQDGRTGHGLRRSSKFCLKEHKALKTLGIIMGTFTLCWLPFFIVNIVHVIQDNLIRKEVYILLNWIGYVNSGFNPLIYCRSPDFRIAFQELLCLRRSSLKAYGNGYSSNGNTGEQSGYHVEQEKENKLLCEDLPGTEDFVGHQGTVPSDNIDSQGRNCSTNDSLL
Chain of D(2) dopamine receptor (Homo sapiens) (P14416 whole entry, looked up): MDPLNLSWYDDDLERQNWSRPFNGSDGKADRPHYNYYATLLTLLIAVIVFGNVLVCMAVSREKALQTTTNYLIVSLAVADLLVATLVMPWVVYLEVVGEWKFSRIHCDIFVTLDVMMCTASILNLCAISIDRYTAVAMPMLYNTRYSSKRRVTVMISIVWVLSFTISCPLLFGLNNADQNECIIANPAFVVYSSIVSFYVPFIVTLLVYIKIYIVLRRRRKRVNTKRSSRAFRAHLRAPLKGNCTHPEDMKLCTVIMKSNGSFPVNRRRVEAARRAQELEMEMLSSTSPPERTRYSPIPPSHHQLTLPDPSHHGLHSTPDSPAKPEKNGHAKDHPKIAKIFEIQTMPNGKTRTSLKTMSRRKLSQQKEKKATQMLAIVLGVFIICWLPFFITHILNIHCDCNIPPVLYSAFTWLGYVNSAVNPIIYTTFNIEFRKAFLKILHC
Chain of Muscarinic acetylcholine receptor M1 (Homo sapiens) (P11229 whole entry, looked up): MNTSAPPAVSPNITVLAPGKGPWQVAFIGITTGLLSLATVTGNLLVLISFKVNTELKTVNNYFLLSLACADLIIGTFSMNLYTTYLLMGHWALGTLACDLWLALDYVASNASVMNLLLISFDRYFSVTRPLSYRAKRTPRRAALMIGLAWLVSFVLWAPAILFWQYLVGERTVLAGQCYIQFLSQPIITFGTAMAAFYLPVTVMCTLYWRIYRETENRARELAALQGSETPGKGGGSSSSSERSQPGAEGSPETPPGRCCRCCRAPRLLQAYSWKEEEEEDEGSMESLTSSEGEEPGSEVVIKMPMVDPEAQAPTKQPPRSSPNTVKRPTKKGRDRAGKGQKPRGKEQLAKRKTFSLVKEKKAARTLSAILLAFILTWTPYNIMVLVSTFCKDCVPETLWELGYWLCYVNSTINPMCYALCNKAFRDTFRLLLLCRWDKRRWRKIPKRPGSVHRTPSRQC
Chain of 5-hydroxytryptamine receptor 2A (Homo sapiens) (P28223 whole entry, looked up): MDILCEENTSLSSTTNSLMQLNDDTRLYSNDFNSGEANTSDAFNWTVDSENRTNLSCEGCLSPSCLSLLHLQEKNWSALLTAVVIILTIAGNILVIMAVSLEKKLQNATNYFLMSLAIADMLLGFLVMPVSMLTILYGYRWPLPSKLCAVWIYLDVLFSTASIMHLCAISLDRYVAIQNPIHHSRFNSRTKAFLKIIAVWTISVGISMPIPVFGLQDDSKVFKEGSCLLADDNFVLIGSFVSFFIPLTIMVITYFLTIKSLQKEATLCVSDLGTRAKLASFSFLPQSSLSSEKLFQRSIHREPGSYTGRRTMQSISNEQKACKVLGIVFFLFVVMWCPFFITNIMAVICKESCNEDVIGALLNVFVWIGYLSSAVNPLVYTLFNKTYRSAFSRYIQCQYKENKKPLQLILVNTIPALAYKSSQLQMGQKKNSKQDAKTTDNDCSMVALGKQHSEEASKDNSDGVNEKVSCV
Chain of Gonadotropin-releasing hormone receptor (Homo sapiens) (P30968 whole entry, looked up): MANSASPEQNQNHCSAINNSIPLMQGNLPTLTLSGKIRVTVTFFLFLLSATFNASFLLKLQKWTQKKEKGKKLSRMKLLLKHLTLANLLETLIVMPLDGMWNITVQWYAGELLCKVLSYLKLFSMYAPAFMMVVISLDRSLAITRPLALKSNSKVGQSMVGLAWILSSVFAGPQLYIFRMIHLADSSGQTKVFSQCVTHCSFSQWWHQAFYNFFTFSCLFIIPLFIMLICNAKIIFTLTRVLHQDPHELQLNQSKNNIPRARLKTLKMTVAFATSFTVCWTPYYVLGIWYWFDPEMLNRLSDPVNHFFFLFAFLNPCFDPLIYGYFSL

For `Cc1cc(O)c2ccccc2c1O`, the Potency in assay [1] was 13.3 µM (active). Moreover, the Potency entry in [2], in [3], in [4], in [5], in assay [6] and in assay [7] was “inactive” in each case. The Potency result in [8], in assay [9], in assay [10], in [11], in [12] and in [13] was “inactive” each time.

For the molecule `O=[N+]([O-])c1cccc(S(=O)(=O)O)c1`, the Potency result in [1], in assay [2], in assay [3], in assay [4], in [5] and in [6] was “inactive” in each case. For the same molecule, the Potency result in [7], in assay [14], in assay [8], in assay [9], in assay [10] and in assay [11] was “inactive” each time. The Potency entry in [12], in assay [13], in assay [15], in [16] and in assay [17] was “inactive” in each case.

For the molecule `CC(C(=O)O)c1ccc2c(c1)[nH]c1ccc(Cl)cc12` (centres undefined), the Potency result in assay [1], in [2], in [3], in assay [4], in assay [5] and in assay [6] was “inactive” each time. Besides, the Potency result in assay [18], in assay [14], in assay [9], in assay [10], in [11] and in [13] was “inactive” in each case. In addition, the Potency entry in [15], in assay [16] and in assay [17] was “inactive” in each case.

In the case of `O=C(O)C(=O)Cc1ccccc1`, the Potency result in assay [1], in assay [2], in [3], in assay [4], in [5] and in [6] was “inactive” each time. Moreover, the Potency result in assay [18], in assay [14], in assay [8], in assay [9], in assay [10] and in [11] was “inactive” in each case. Besides, the Potency entry in [12], in assay [19], in assay [20], in assay [13], in assay [15] and in assay [16] was “inactive” in each case.

For the molecule `CC(C)c1ccccc1`, the Potency entry in [1], in assay [2], in [3], in assay [4], in assay [5] and in assay [6] was “inactive” in each case. In addition, the Potency entry in assay [7], in assay [14], in assay [8], in [9], in [10] and in assay [11] was “inactive” in each case. The Potency entry in [12], in [19], in [16] and in assay [17] was “inactive” throughout.

As to `CCc1c(C)cc(N)c(CC)c1N`, the Potency result in assay [1], in assay [2], in assay [3], in [4], in [5] and in [6] was “inactive” throughout. In addition, the Potency entry in assay [7], in [14], in assay [8], in assay [9], in assay [10] and in assay [11] was “inactive” each time. Moreover, the Potency entry in assay [19], in assay [20], in assay [16] and in [17] was “inactive” in each case.

Take `CCc1oc2ccccc2c1C(=O)c1cc(I)c(O)c(I)c1`: the Potency in assay [1] is 5.96 µM (active). The Potency result in assay [2], in assay [3], in [4], in assay [5], in assay [6] and in [18] was “inactive” throughout. Besides, the Potency entry in [14], in assay [10], in assay [12], in [19], in assay [20] and in assay [13] was “inactive” in each case. The Potency result in assay [16] and in assay [17] was “inactive” each time.

As for `CCN(CC)c1ccc2c(-c3ccccc3C(=O)O)c3ccc(=[N+](CC)CC)cc-3oc2c1`, the Potency in assay [1] was 15.4 µM (active); in assay [2] it was 34.7 µM (active); in [3] it was 49 µM (active); in assay [4] it was 34.7 µM (active); in assay [10], 49 µM (active); in assay [12], 43.6 µM (active). Further, the Potency in assay [16] was 58.8 µM (active). Further, the Potency entry in assay [5], in [6], in assay [18], in [14], in assay [9] and in assay [19] was “inactive” each time. The Potency result in [20] is “inactive”.
